In PubChem BioAssay (NCI) one finds growth inhibition data, which are given here for 20 compounds.

This is part of a sample that, as a whole, favours compounds with a hit. Of some 79,000 tested, about 15% had one in any assay. Values without a mark were called inactive. Active and inactive are the calls of the source. Cut-off read from the data, not from the text of the source: active = growth inhibition above about 70%; inactive = the rest.

A short description of assay [1]: NCI Yeast Anticancer Drug Screen. Data for the rad50 strain (AID 155).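 Note: 0% = growth of vehicle-only cultures of the same strain.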 The conditions noted are these: S. cerevisiae rad50 strain growth inhibition; at 50.0 µM; hits give high values. In outline: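 Growth of the mutant yeast was measured after compound exposure and referenced to vehicle-treated cultures.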
Assay [2] in a line: NCI Yeast Anticancer Drug Screen. Data for the mec2-1 strain (AID 157). The conditions noted are these: S. cerevisiae mec2-1 strain, at 50.0 µM, hits give high values. The essentials:
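Strain: mec2-1 (DNA repair/cell cycle alteration). Compound exposure, then growth measured; inhibition expressed relative to vehicle.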

The nature of assay [3]: NCI Yeast Anticancer Drug Screen. Data for the sgs1 mgt1 strain (AID 161).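 Note: 0% = growth of cultures given vehicle only.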 The conditions noted are these: S. cerevisiae sgs1 mgt1 strain, at 50.0 µM, hits give high values. In outline: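 Mutant yeast exposed to compound; growth scored against vehicle-only wells.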
The nature of assay [4]: NCI Yeast Anticancer Drug Screen. Data for the cln2 rad14 strain (AID 165).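 Note: 0% = growth equal to vehicle treated cultures.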 To be noted: S. cerevisiae cln2 rad14 strain, at 50.0 µM, hits give high values. The essentials: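 Compounds are applied to the cln2 rad14 yeast strain, and growth is then compared with that of vehicle-treated cultures to give inhibition.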
Assay [5] is described as follows: NCI Yeast Anticancer Drug Screen. Data for the bub3 strain (AID 167). The conditions noted are these: S. cerevisiae bub3 mutant strain, at 50.0 µM, hits give high values. In outline: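 Whole-cell yeast assay. The mutant strain was incubated with compounds, and growth inhibition was determined by comparison with vehicle-treated cells.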
The nature of assay [6]: NCI Yeast Anticancer Drug Screen. Data for the mlh1 rad18 strain (AID 175). To be noted: S. cerevisiae mlh1 rad18 strain growth inhibition; at 50.0 µM; hits give high values. In outline:
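Read-out is yeast growth inhibition, calculated against vehicle-only controls. The compound was applied to a strain engineered with DNA damage repair alterations.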

Regarding `Nc1cc2c(cc1Cl)-c1cc(Cl)ccc1C2=O`, the growth inhibition in assay [1] is 5.7%; in assay [2] it was -9.65%; in assay [3] it was -2.2%; in assay [4], -24.4%; in assay [5], -8.5%; in assay [6] it was -8.5%.
`CCCCCCC(C)C(=O)Nc1ccccc1` (stereo not given): the growth inhibition is 16.7% in assay [1]; -11.8% in assay [2]; 10.7% in assay [3]; 2.75% in assay [4]; -2.95% in assay [5]; -17.1% in assay [6].
With `O=c1[nH]cnc2nn(C3OC(CO)C(O)C3O)nc12` (stereo not given), the growth inhibition in assay [1] was 10.7%; in assay [2], 11.5%; in assay [3] it was 1.5%; in assay [4], 11.2%; in assay [5], -7.2%; in assay [6], 23.6%.
In the case of `COC(=O)C1C(=O)CC2CCCCC21` (stereo not given), the growth inhibition in assay [1] was 2.75%; in assay [2], -19.6%; in assay [3] it was -13.9%; in assay [4] it was 20.6%; in assay [5] it was -22.3%; in assay [6], 16.8%.
In the case of `O=C(O)C(CO)Nc1ccccc1` (stereo not given), the growth inhibition in assay [1] was 18.9%; in assay [2], 10.4%; in assay [3], 22.1%; in assay [4] it was 12.9%; in assay [5], -0.65%; in assay [6] it was 21.7%.
For `COc1cc(C(=O)C(O)c2cc(OC)c(OC)c(OC)c2)cc(OC)c1OC` (stereo not given), the growth inhibition was 18% in assay [1]; 11.2% in assay [2]; 11.1% in assay [3]; -13% in assay [4]; 2.95% in assay [5]; 28.3% in assay [6].
As to `COc1cccc(/C(C=O)=C(\Cl)c2ccc(OC)c(OC)c2)c1`, the growth inhibition was 10.1% in assay [1]; 9.55% in assay [2]; 12.4% in assay [3]; 6.7% in assay [4]; 33.5% in assay [5]; -8.3% in assay [6].
With `CCN(CC)n1c(N)nc2c1c(=O)n(C)c(=O)n2C`, the growth inhibition is -9.05% in assay [1]; -6.65% in assay [2]; 2.95% in assay [3]; -24.6% in assay [4]; 9.65% in assay [5]; 13.3% in assay [6].
`O=C(O)c1ccc(CSc2ccccc2C(=O)O)cc1`: the growth inhibition in assay [1] is 16.4%; in assay [2], -16.6%; in assay [3] it was -6.95%; in assay [4], 15.4%; in assay [5], -14.7%; in assay [6], 33.8%.
For the compound `CC(C)C1=C(Cc2ccccc2)C(=O)O/C1=C\c1ccc(O)c(Cl)c1`, the growth inhibition in assay [1] is 2.8%; in assay [2], -22.9%; in assay [3], 28.2%; in assay [4], 21.4%; in assay [5] it was 6.05%; in assay [6] it was -20.1%.
With `COc1ccccc1CO`, the growth inhibition in assay [1] was 0.85%; in assay [2], -13.8%; in assay [3], 3.85%; in assay [4], 13.7%; in assay [5], 13.8%; in assay [6], -1.15%.
With `CC(=O)SSC12CC3CC(CC(C3)C1)C2`, the growth inhibition in assay [1] was -24.6%; in assay [2] it was -17.4%; in assay [3], -4.75%; in assay [4], -48.9%; in assay [5] it was 0.55%; in assay [6] it was -7.7%.
Regarding `O=S(=O)(NCC(Cl)CCl)c1ccccc1` (stereo not given), the growth inhibition in assay [1] is 0.7%; in assay [2], -2.8%; in assay [3], -12.7%; in assay [4], 3.85%; in assay [5], 3.55%; in assay [6], 5%.
Turning to `OCCN(Cc1ccccc1)C(c1ccccc1)c1ccccc1`, the growth inhibition was 98.8% (active) in assay [1]; 98.9% (active) in assay [2]; 98.8% (active) in assay [3]; 98.4% (active) in assay [4]; 98.5% (active) in assay [5]; 98.9% (active) in assay [6].
Regarding `CN1C[C@H]2[C@@H](C1=O)[C@H](c1ccc([N+](=O)[O-])cc1)ON2C`, the growth inhibition in assay [1] was -50.5%; in assay [2], -72.5%; in assay [3], -39.7%; in assay [4] it was 14.9%; in assay [5] it was 1.2%; in assay [6] it was -33.8%.
In the case of `CC(C)(C)c1[nH]ncc1CCC(=O)Nc1ccc(Cl)cc1Cl`, the growth inhibition is -0.6% in assay [1]; -1.95% in assay [2]; -5.85% in assay [3]; 1.1% in assay [4]; -16.1% in assay [5]; 4.05% in assay [6].
For the compound `O=C1C2C(C(=O)N1c1ccccc1)C1(c3ccccc3)CCC2(C(=O)c2ccccc2)O1` (stereo not given), the growth inhibition in assay [1] was 56.4%; in assay [2], -14.3%; in assay [3] it was 39.6%; in assay [4], -16.4%; in assay [5], 9.05%; in assay [6], 23.4%.
`O=C(N/N=C/c1ccc(Cl)cc1Cl)c1ccccc1SSc1ccccc1C(=O)N/N=C/c1ccc(Cl)cc1Cl`: the growth inhibition in assay [1] was -19.1%; in assay [2], 1.55%; in assay [3], -5.45%; in assay [4], -8.1%; in assay [5], -9.75%; in assay [6] it was 19.8%.
As for `C[n+]1ccc2c(Br)cccc2c1`, the growth inhibition in assay [1] was -1.8%; in assay [2], -14.9%; in assay [3], -6.45%; in assay [4] it was -12.7%; in assay [5], -1%; in assay [6] it was 13.5%.
Turning to `O=C1Nc2n[nH]c(=S)n2NC12c1ccccc1-c1ccccc12`, the growth inhibition in assay [1] is -45.8%; in assay [2], -14.2%; in assay [3] it was -28.1%; in assay [4], -19.9%; in assay [5], -21.7%; in assay [6], -63.2%.
